Potency and activity, negative = inhibition data for 40 molecules are collected here from PubChem BioAssay (Tox21).

Molecules are shown by their SMILES. Records with an inconclusive call do not appear. A call without a number means that no potency is given here. Active and inactive are the calls of the source. Calls follow the shape of the dose curve; as a rule, active = well fitted inhibition curve with a large enough effect in the repeat runs; inconclusive = weak or mixed curves; inactive = no such curve, though single readings can be large or run the other way.
Potency is read from the fitted curve at half-maximal effect.

This assay can be described thus: qHTS assay to identify small molecule antagonists of the thyroid receptor (TR) signaling pathway (AID 743065). Also: nearly all actives have a fitted effect of over 55% in size. The conditions noted are these: GH3.TRE-Luc, T3-stimulated luciferase inhibition, 23.5 h; series mostly up to 70.3 µM. From the text: U.S. Tox21 Program National Center for Advancing Translational Sciences [NCATS] NIH Chemical Genomics Center [NCGC] U.S. Environmental Protection Agency [EPA] National Institutes of Environmental Health Sciences [NIEHS] National Toxicology Program [NTP] U.S. Food and Drug Administration [FDA] Tox21 Assay Overview: Thyroid receptor (TR), a nuclear hormone receptor, plays an important role in development, proliferation, differentiation, metabolism, brain function, and cardiovascular system. […] To profile the Tox21 10K compound library in TR signaling, a cell-based GH3-TRE-Luc assay (GH3.TRE-Luc cell line, developed by the laboratory of Dr. Albertinka J. Murk, Wageningen University) was used to measure the inhibition of TR. GH3 (rat pituitary tumor) cells stably expressing a TR activity sensor consisting of two TR response elements and a luciferase reporter gene.
Tox21 Assay Protocol Summary: GH3.TRE-Luc cells were dispensed at 1500 cells/4 uL/well into 1536-well white solid bottom plates using a Multidrop Combi dispenser (Thermo Fisher Scientific Inc., Waltham, MA). After the assay plates were incubated at 37 C for 4 hours, 23 nL of library compound or DMSO controls was transferred to the assay plates by a pintool station (Kalypsys, San Diego, CA), followed by addition of 1 ul of T3 (1 nM, final concentration in the wells) to stimulate TR transactivation. The assay plates were incubated at 37 C for 23.5 h, and then 1 uL of CellTiter-Fluor reagent (Promega, Madision, WI) of measuring cytotoxicity was added to each well using a Bioraptr Flying Reagent Dispenser (FRD) workstation (Beckman Coulter, Indianapolis, IN, USA). The plates were incubated at 37 C and 5% CO2 for additional 30 min, and fluorescence intensity was measured by a ViewLux plate reader (PerkinElmer, Shelton, CT). For measuring luciferase reporter gene activity, 4 uL of ONE-Glo Luciferase Assay reagent (Promega) was added to each well using a Bioraptr FRD (Beckman Coulter), followed by 30 min incubation at room temperature. The luminescence intensity of plates was recorded by a ViewLux plate reader (PerkinElmer, Shelton, CT).
Background: qHTS replaces the single test concentration by a dilution series.
`O=C(O)c1cccc(C(=O)O)c1C(=O)O`: the Potency result is “inactive”.
On the same count and under the same terms, for `[O-][n+]1ccc(Cl)cc1` the value was “inactive”; for `CC(=O)OCC(=O)[C@@]1(O)CC[C@H]2[C@@H]3CCC4=CC(=O)C=C[C@]4(C)[C@@]3(F)[C@@H](O)C[C@@]21C`, “inactive”.
Take `CC(C)=CCCC(C)C=O` (stereo not given): the Potency result was “inactive”.
Consider `CCCCCCCCS`, for which the Potency entry was “inactive”.
Still for that read-out and setting: to `O=C(O)CCc1nc2ccccc2[nH]1` belongs “inactive”; to `c1ccc(-c2ccc(-c3ccccc3)cc2)cc1`, “inactive”.
On to `C[C@H]1C[C@H]2[C@@H]3CCC4=CC(=O)C=C[C@]4(C)[C@@]3(F)[C@@H](O)C[C@]2(C)[C@@]1(O)C(=O)COP(=O)(O)O`, for which the Potency result was “inactive”.
On the same count and under the same terms, for `Nc1cccc2c(=O)[nH][nH]c(=O)c12` the value was “inactive”; for `CC(C(=O)O)c1ccc2c(c1)Cc1cccnc1O2` (stereo not given), “inactive”; for `OCCOc1cccc(OCCO)c1`, “inactive”.
Take `O=C(OCCOCCOCCOC(=O)c1ccccc1)c1ccccc1`: the Potency result was “inactive”.
On the same count and under the same terms, for `CC(C)Cc1nccs1` the value was “inactive”; for `Cc1cc(C)n(CO)n1`, “inactive”; for `Cc1c(Nc2ncccc2C(=O)O)cccc1C(F)(F)F`, 2.85 µM (active).
On the same count and under the same terms, to `Sc1nc(S)nc(S)n1` belongs “inactive”.
With `CCCCCCCCCCCCCCCCCCCl`, the activity, negative = inhibition is 15% [at 8.44 µM] (inactive).
`Cc1ccc(NC=O)c(C)c1`: the Potency result was “inactive”.
On the same count and under the same terms, for `FC(F)(Cl)C(F)(Cl)Cl` the value was “inactive”; for `CCOC(=O)CC(O)(CC(=O)OCC)C(=O)OCC`, “inactive”; for `CCCCCO`, “inactive”.
Consider `CCCCCCCCCCCC(=O)OCC`, for which the Potency result is “inactive”.
On the same count and under the same terms, for `O=C(O)c1ccccc1[N+](=O)[O-]` the value was “inactive”.
As to `C[C@H](CN1CCCC1)C(=O)c1ccc(C(F)(F)F)cc1`, the Potency is 26.6 µM (active).
Still for that read-out and setting: for `CC(C)=CCC/C(C)=C/C=N/O` the value was “inactive”; for `CC[C@H](NC(C)C)[C@H](O)c1ccc(O)c2[nH]c(=O)ccc12`, “inactive”.
Same read-out and setting: to `CCCCCC1CCC(=O)O1` (stereo not given) belongs “inactive”; to `C=Cc1ccc(C=C)cc1`, “inactive”; to `O=C1c2ccccc2C(=O)C1c1ccc2ccccc2n1`, “inactive”.
Regarding `OCC(O)c1ccccc1` (stereo not given), the Potency result is “inactive”.
Same read-out and setting: for `CCCOC(C)=O` the value was “inactive”.
Still for that read-out and setting: for `CCc1cnc(C(=O)O)c(C(=O)O)c1` the value was “inactive”.
Same read-out and setting: to `CCCCCCCCCCCCCCCCN` belongs “inactive”; to `COc1ccc(/C=C/c2cc(OC)cc(=O)o2)cc1`, “inactive”; to `O=C(NC1CCN(CCc2c[nH]c3ccccc23)CC1)c1ccccc1`, 26.6 µM (active).
As to `CC(C)CC(C)(C)C`, the Potency result is “inactive”.
On the same count and under the same terms, for `OCCCO` the value was “inactive”.
The same measure, in the same setting: for `CC(=O)Nc1ccn(C2COC(COC(=O)c3ccccc3)O2)c(=O)n1` (stereo not given) the value was 16.8 µM (active).
Consider `N#CCCCC(C#N)CCC#N` (stereo not given), for which the Potency entry is “inactive”.
The same measure, in the same setting: to `CC1=CC(=C(c2ccc(N)cc2)c2ccc(N)cc2)C=CC1=N` belongs 10.6 µM (active).
